In PubChem BioAssay AID1220 (Sanford-Burnham Center for Chemical Genomics, 2008):
The campaign covered roughly 190,000 compounds. About 1,300 (0.68%) were called active. Shown is part of a subset that was picked to be rich in actives. Values without a mark were called inactive. Rule as the data show it: active = inhibition above about 50%; inactive = the rest.

Biological target: Mannose-6-phosphate isomerase (Homo sapiens) (UniProt P34949)
Assay: human PMI inhibitors, high substrate, primary screen, biochemical, fluorescence intensity, high mannose 6-phosphate (AID 1220)
Details: recombinant PMI enzyme, coupled fluorescence intensity; at 20 µM; hits give high values

Chain of Mannose-6-phosphate isomerase (Homo sapiens) (P34949 whole entry, looked up): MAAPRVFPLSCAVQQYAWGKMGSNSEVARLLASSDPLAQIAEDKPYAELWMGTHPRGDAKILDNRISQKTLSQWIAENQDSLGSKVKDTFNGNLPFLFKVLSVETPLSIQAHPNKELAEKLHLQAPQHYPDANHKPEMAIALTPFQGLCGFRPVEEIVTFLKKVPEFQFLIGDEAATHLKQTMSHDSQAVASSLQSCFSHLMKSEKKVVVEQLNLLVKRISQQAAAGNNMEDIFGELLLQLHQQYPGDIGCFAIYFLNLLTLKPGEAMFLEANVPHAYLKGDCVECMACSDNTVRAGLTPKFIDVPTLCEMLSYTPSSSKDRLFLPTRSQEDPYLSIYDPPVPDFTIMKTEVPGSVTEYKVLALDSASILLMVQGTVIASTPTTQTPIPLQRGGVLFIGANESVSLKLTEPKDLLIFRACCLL

Going from `COc1cccc(NC(=O)CN2CC(c3ccccc3)CC2=O)c1` (configuration not stated) to `COc1cccc(CN2CCCCC2c2cccnc2)c1` (configuration not stated), the inhibition rises from -4.8% to -2.6%.

Going from `CCN(CC)CCCN=C(C)c1c(O)n(C2CCCCC2)c(=O)[nH]c1=O` to `CCN(CC)CC(O)c1ccc(C2CCCC2)cc1` (configuration not stated), the inhibition rises from -9.1% to -5.5%.

Going from `CCCCn1c(N)c(C(=O)OCC2CCCO2)c2nc3ccccc3nc21` (configuration not stated) to `CC(C)CCOC(=O)c1c(N)n(CC2CCCO2)c2nc3ccccc3nc12` (configuration not stated), the inhibition falls from 12% to 5.9%.

Going from `CC(C)OC(=O)c1c(N)n(CC2CCCO2)c2nc3ccccc3nc12` (configuration not stated) to `CC(C)CCNC(=O)c1c(N)n(CC2CCCO2)c2nc3ccccc3nc12` (configuration not stated), the inhibition rises from 16.9% to 23.9%.

Compared with `CCCCn1c(N)c(C(=O)NCCN2CCOCC2)c2nc3ccccc3nc21`, `CCCCCCn1c(N)c(C(=O)NCCN2CCOCC2)c2nc3ccccc3nc21` is lower in inhibition: 48.6% for the first, 23.2% for the second.

Going from `CC(C)OCCCNC(=O)c1c(N)n(CC2CCCO2)c2nc3ccccc3nc12` (configuration not stated) to `Nc1c(C(=O)OC2CCCCC2)c2nc3ccccc3nc2n1CC1CCCO1` (configuration not stated), the inhibition rises from 22.1% to 24.9%.

First: CC(NCc1ccccc1Cl)C(O)c1ccccc1 (configuration not stated)
Second: Cc1cc(=O)n(-c2ccccc2)n1-c1ccccc1
The inhibition of the first is higher: -3.1% for the first, -4.7% for the second.

Going from `CCN(CC)P(=S)(c1c(C)nc2ccccn12)c1c(C)nc2ccccn12` to `CCn1nc(-c2ccccc2)nc2c(=O)n(C)c(=O)nc1-2`, the inhibition rises from -6.3% to 7.6%.

First: CN1CCN(S(=O)(=O)c2cnc(Cl)c(Br)c2)CC1
Second: CN1CCN(c2ccc(F)cc2N)CC1
The inhibition of the first is higher: 10.5% for the first, -0.9% for the second.

First: COc1ccc(N2C(=O)NC(=O)/C(=C/c3ccc4c(c3)Cc3ccccc3-4)C2=O)cc1
Second: COc1ccc(-c2nc3ccccc3c(=O)n2-c2cccnc2)cc1
The inhibition of the first is lower: -32.8% for the first, -2.9% for the second.

Going from `COc1ccc(-c2cc(=NCCC(=O)O)c3cc(C)ccc3o2)cc1` to `COc1ccc(N=Cc2c(O)n(Cc3cccs3)c(=O)[nH]c2=O)cc1`, the inhibition falls from 3.9% to 0.9%.

First: OCC12COC3c4ccccc4C(OC1)N32 (configuration not stated)
Second: C[N+](C)(C)c1ccccc1
The inhibition of the first is lower: 5.1% for the first, 10.3% for the second.

Compared with `COc1ccc(OP(=O)(Nc2ccccc2)Nc2ccccc2)cc1`, `COc1ccc(NP(=O)(Nc2ccc(OC)cc2)Oc2ccccc2)cc1` is higher in inhibition: -14.6% for the first, -1.9% for the second.

First: CCCCCCC(=O)c1c(O)n(-c2ccccc2OC)c(=O)[nH]c1=O
Second: C=CCn1c(O)c(C(CC)=Nc2ccccc2NC(C)=O)c(=O)[nH]c1=O
The inhibition of the first is lower: -8.9% for the first, 0.5% for the second.

Compared with `CCn1nc(-c2cccs2)nc2c(=O)n(C)c(=O)nc1-2`, `CCn1nc(/C=C/c2ccccc2)nc2c(=O)n(C)c(=O)nc1-2` is higher in inhibition: 8.9% for the first, 46.6% for the second.

Going from `O=[N+]([O-])c1ccc(N2CCOCC2)c2cccnc12` to `O=[N+]([O-])c1ccc(N2CCCC2)c2ccncc12`, the inhibition rises from 36.9% to 47.4%.

First: COc1cccc(C(=O)C2CCCN(Cc3ccon3)C2)c1 (configuration not stated)
Second: COc1ccc(C(=O)C2CCCN(C3CSCCSC3)C2)cc1OC (configuration not stated)
The inhibition of the first is higher: 8.8% for the first, 8.3% for the second.

First: O=C(CN1CCOCC1)NCC(=O)Nc1ccc(Br)cc1C(=O)c1ccccc1
Second: COCCNC(=O)c1c(NC(=O)c2ccc(Br)o2)n(Cc2ccccc2)c2nc3ccccc3nc12
The inhibition of the first is lower: -0.3% for the first, 46.5% for the second.

Compared with `CCC[N+]12CCC(CC1)C(=C(c1ccccc1)c1ccccc1)C2`, `CCCCn1c(NS(=O)(=O)c2ccccc2)c(C(=O)OCC)c2nc3ccccc3nc21` is higher in inhibition: 5.9% for the first, 42.5% for the second.

Going from `O=c1[nH]c(=S)n(Cc2ccc(F)cc2)c(O)c1C=NCC1CCCO1` (configuration not stated) to `Cc1cc(C=O)c(C)n1CC1CCCO1` (configuration not stated), the inhibition falls from 6.1% to -8.4%.

Going from `CCOC(=O)c1c(N)n(CCCOC(=O)c2ccco2)c2nc3ccccc3nc12` to `CCOC(=O)c1c(NS(=O)(=O)c2ccccc2)n(CCCOC)c2nc3ccccc3nc12`, the inhibition rises from 0.2% to 44.9%.

First: CN1C(=O)C(=Cc2ccccc2OCc2ccccc2Cl)C(=O)N(C)C1=O
Second: CCOC(=O)c1c(-n2c(C)cc(/C=C3\C(=O)NC(=O)N(C)C3=O)c2C)sc2c1CCCC2
The inhibition of the first is lower: -9.8% for the first, 12.7% for the second.

First: O=C1/C(=C\c2cc3c(cc2Br)OCO3)N2CCC1CC2
Second: O=C1/C(=C\c2ccc3c(c2)OCO3)N2CCC1CC2
The inhibition of the first is higher: 19.8% for the first, 5.7% for the second.

First: O=C1/C(=C/c2cc([N+](=O)[O-])ccc2Cl)N2CCC1CC2
Second: O=C1/C(=C/c2ccc3c(c2)OCO3)N2CCC1CC2
The inhibition of the first is higher: -0.3% for the first, -2.8% for the second.

`CCOC(=O)C(NC(C)=O)C(OC(C)=O)c1cccc(N(CCCl)CCCl)c1` (configuration not stated) was tested, and the inhibition was -101%.

With `COc1cccc(C2CC3C(=O)C=CC2N3Cc2ccccc2)c1` (configuration not stated) the inhibition was 61.2% (active).
In the case of `CCC(C)NC(=O)c1c(N)n(CC2CCCO2)c2nc3ccccc3nc12` (configuration not stated), the inhibition is reported as 64.3% (active).
For `CCCCCn1c(N)c(C(=O)NCCN2CCOCC2)c2nc3ccccc3nc21`, the inhibition was 51.4% (active).
`Nc1c(C(=O)NC2CCCC2)c2nc3ccccc3nc2n1CC1CCCO1` (configuration not stated) was tested, and the inhibition was 62.2% (active).
In the case of `CCCNC(=O)c1c(N)n(CC2CCCO2)c2nc3ccccc3nc12` (configuration not stated), the inhibition is reported as 56.1% (active).
For `COc1ccc(P2(=O)Nc3ccccc3N2)cc1`, the inhibition was 52.2% (active).
With `O=[N+]([O-])c1ccc(N2CCOCC2)c2ccncc12` the inhibition was 55.8% (active).
With `CCCCn1c(NS(=O)(=O)c2ccc(C)cc2)c(C(=O)OCC)c2nc3ccccc3nc21` the inhibition was 52.3% (active).
`CCCCn1c(NC(=O)c2ccc(Br)o2)c(C(=O)OCC)c2nc3ccccc3nc21` was tested, and the inhibition was 56.4% (active).
For `Cn1ncnc2c(=O)n(C)c(=O)nc1-2`, the inhibition was 61.6% (active).
For `Cc1cc2c(C(C)C)c(O)c(O)c(C=O)c2c(O)c1-c1c(C)cc2c(C(C)C)c(O)c(O)c(C=O)c2c1O`, the inhibition was 51.4% (active).
With `O=C1/C(=C\c2cc3c(cc2Cl)OCO3)N2CCC1CC2` the inhibition was 57.2% (active).
`O=C1/C(=C/c2cc3c(cc2Cl)OCO3)N2CCC1CC2` was tested, and the inhibition was 51% (active).
